# Target: Neurogenic locus notch homolog protein 2 (Homo sapiens) (UniProt Q04721)
# Experiment: Notch2 binders on small-molecule microarrays, primary screen, biochemical, small-molecule microarray, 635 nm fluorescence, stem cell growth factors (AID 1073)
# Details: Notch2 binding, higher = more signal
# Chain of Neurogenic locus notch homolog protein 2 (Homo sapiens) (Q04721 whole entry, looked up): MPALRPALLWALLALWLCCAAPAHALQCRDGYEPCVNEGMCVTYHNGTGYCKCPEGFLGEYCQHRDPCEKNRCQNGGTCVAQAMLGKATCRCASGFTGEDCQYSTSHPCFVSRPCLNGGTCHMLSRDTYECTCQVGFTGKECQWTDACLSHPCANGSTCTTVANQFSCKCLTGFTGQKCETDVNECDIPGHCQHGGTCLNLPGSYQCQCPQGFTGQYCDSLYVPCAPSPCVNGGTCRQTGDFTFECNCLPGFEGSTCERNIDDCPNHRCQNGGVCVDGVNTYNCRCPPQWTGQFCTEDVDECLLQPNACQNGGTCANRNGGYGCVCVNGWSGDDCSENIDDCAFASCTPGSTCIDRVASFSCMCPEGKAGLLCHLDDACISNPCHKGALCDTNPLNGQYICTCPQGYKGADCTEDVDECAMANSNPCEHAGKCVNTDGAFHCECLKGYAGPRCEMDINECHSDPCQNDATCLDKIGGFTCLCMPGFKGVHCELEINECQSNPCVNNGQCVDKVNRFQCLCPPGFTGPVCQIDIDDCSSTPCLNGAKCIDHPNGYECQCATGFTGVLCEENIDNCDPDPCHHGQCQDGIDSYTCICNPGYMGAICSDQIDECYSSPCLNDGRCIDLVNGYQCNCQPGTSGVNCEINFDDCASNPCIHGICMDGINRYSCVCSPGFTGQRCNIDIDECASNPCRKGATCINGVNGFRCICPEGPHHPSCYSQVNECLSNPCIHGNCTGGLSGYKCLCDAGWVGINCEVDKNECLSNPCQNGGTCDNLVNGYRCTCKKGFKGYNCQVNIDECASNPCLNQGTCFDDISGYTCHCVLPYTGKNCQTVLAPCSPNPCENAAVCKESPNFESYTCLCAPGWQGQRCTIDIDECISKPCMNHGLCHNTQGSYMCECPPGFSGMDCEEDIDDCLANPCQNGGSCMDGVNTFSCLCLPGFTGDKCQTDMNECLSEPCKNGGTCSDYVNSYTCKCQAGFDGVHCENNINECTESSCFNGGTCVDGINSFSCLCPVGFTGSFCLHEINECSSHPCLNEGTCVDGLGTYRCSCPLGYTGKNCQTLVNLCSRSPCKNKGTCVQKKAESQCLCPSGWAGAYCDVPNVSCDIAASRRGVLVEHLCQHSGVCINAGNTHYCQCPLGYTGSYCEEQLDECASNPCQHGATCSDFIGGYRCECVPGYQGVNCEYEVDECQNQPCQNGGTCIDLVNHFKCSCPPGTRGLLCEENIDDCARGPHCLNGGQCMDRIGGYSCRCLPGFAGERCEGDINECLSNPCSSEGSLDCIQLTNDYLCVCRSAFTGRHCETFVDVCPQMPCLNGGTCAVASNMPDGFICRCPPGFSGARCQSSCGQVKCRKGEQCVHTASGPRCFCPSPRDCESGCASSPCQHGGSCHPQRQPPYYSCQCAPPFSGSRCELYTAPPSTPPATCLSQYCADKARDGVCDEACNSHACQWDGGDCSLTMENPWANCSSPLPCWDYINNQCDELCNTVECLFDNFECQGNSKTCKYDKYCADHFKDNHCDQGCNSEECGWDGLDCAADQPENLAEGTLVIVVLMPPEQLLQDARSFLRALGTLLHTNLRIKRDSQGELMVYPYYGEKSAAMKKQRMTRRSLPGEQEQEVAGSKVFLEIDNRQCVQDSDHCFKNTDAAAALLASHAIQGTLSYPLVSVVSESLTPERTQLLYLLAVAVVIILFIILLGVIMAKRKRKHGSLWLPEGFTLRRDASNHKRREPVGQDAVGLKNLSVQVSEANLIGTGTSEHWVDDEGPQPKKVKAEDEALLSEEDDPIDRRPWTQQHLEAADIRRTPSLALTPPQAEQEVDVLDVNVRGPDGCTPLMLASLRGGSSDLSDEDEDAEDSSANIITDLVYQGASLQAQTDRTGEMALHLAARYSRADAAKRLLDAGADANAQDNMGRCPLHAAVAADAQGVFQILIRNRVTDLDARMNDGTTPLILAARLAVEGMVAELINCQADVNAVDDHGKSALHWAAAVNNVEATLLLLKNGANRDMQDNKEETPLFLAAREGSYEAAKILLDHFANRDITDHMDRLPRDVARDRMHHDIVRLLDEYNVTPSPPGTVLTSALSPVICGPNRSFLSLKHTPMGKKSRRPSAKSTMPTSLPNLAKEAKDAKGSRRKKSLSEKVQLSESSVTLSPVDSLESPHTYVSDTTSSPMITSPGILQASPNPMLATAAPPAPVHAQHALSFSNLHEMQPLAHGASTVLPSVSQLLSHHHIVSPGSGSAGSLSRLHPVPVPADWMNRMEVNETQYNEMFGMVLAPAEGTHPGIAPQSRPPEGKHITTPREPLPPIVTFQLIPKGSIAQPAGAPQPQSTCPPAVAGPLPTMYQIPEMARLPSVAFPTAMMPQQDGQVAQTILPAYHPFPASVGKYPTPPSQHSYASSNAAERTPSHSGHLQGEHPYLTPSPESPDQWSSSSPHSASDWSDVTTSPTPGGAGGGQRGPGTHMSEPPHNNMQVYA
row,SMILES,composite z-score
1,C[C@@]1([C@@H](NS(=O)(=O)c2cccc3cccnc23)c2ccc(-c3ccccc3)cc2)C[C@H]1C1CCCCC1,0.983
2,O=C1O[C@H](c2ccccc2)[C@H](c2ccccc2)N2[C@H]1[C@@H](C(=O)N1CCN(c3ncccn3)CC1)[C@]1(C(=O)Nc3ccc(C#CC4(O)CCCCCC4)cc31)[C@H]2c1ccc(O)cc1,0.607
3,C=CCC(OC(C)=O)[C@@H]1[C@@H](N(Cc2ccc(-c3ccccc3)cc2)C(=O)Cc2ccc(OC)cc2)c2cc(OCCCO)ccc2N1C(=O)c1ccc2ccccc2c1 (stereo not given in full),-0.238
4,O=C(NC1CC1)[C@@H]1c2ccccc2C(=O)N(C2CCCCC2)[C@H]1c1ccc(CO)cc1,0.254
5,COC(=O)[C@@]1(Cc2ccccc2)[C@H]2c3cc(C(=O)N(C)C)n(Cc4nc5ccccc5[nH]4)c3C[C@H]2CN1C(=O)c1ccccc1,1.77
6,C=CCOC(=O)[C@@H]1[C@H]2C(=O)O[C@H](c3ccccc3)[C@H](c3ccccc3)N2[C@H](c2ccc(OCCOC(=O)[C@@H]3C[C@@H]4C(=O)N[C@@H](CC(C)C)C(=O)N4[C@@H]3c3ccc(O)cc3)cc2)[C@@]12C(=O)Nc1ccc(I)cc12,0.853
7,COCCOC(=O)N1C(=O)[C@@]2(c3cc(C#CCNC(N)=O)ccc31)[C@H](C(N)=O)[C@H]1C(=O)O[C@H](c3ccccc3)[C@H](c3ccccc3)N1[C@@H]2c1ccc(O)cc1,-0.148
8,C=CCNC(=O)[C@H]1[C@@H]2C(=O)O[C@@H](c3ccccc3)[C@@H](c3ccccc3)N2[C@@H](c2ccc(OCCO)cc2)[C@]12C(=O)Nc1ccc(C#Cc3ccc(OC)cc3)cc12,1.46
9,CN1C(=O)C2C=CC(C(O)c3ccc(I)cc3)N(N(c3ccccc3)c3ccccc3)C2C1=O (stereo not given),0.333
10,Cc1ccc(S[C@]2(C(=O)NCc3ccccc3)CC(=O)N(Cc3ccccc3Cl)[C@@H]2c2ccc(CO)cc2)cc1,-0.331
11,C[C@]1(C(=O)O)c2ccccc2C(=O)N(Cc2cc(C(F)(F)F)cc(C(F)(F)F)c2)[C@H]1c1ccc(CO)cc1,-0.0211
12,COC(=O)C(CC#Cc1ccc2c(c1)[C@]1(C(=O)N2)[C@H](C(N)=O)[C@H]2C(=O)O[C@H](c3ccccc3)[C@H](c3ccccc3)N2[C@@H]1c1ccccc1OCCO)C(=O)OC,-0.21
13,COC(=O)[C@@]1(Cc2ccc(F)cc2)[C@H]2c3cc(C(=O)N(C)C)n(Cc4ccc(C(F)(F)F)nc4)c3C[C@H]2CN1C(=O)c1ccccc1,1.74
14,CCN1C(=O)C2CC(=O)C3C(CN(S(=O)(=O)c4ccc(C)cc4)C3c3ccc(C)cc3)C2C1=O (stereo not given),0.308
15,C=C[C@H](OC)[C@@H](O)c1ccc(OC)c(O)c1,-1.34
16,CCCCCN1CC=CC23O[C@@H]4/C=C\CCCOC(=O)C4[C@H]2C(=O)N(CCCCCO)[C@@H]3C1=O (stereo not given in full),-0.581
17,CC(C)C[C@H]1NC(=O)CNC(=O)[C@@]23C(=O)N[C@@H](Cc4ccccc4)C2[C@H](C)[C@@]2(C)O[C@H]2C3/C=C/C/C=C\CNC1=O (stereo not given in full),-0.222
18,C=CCNC(=O)[C@@H]1[C@H]2C(=O)O[C@H](c3ccccc3)[C@H](c3ccccc3)N2[C@H](c2ccc(OCCO)cc2)[C@@]12C(=O)Nc1ccc(C#CCNC(N)=O)cc12,-1.01

row,SMILES,composite z-score
1,CC(C)[Si](C#Cc1ccccc1)(O[C@H](c1ccccc1)c1cn(Cc2ccccc2)nn1)C(C)C,0.534
2,C=C(C(=O)CC[C@@H](OC(=O)c1cccnc1)c1cccc(OCCO)c1)C(C)C,-0.0786
3,CCCCN1CC=CC23O[C@@H]4/C=C\CCC(C)OC(=O)C4[C@H]2C(=O)N(CCO)[C@@H]3C1=O (stereo not given in full),-0.722
4,O=C/C=C/c1ccc(-c2ccccc2)cc1,-0.327
5,COc1cc(CO)cc(I)c1O[C@H]1C=C(C(=O)NCCO)C[C@@H](N(CCN2CCOCC2)C(=O)C2CCCO2)[C@@H]1O (stereo not given in full),1.14
6,CC(C)C[C@@H]1NC(=O)[C@H]2C[C@@H](C(=O)O)[C@@H](c3cccc(OCCO)c3)N2C1=O,-0.26
7,COc1cc(Cc2cc3c(c(CCc4ccccc4)n2)[Si](C(C)C)(C(C)C)O[C@H]3c2ccccc2)cc(OC)c1OC,-0.285
8,C=CCNC(=O)[C@@H]1[C@H]2C(=O)O[C@H](c3ccccc3)[C@H](c3ccccc3)N2[C@H](c2ccc(O)cc2)[C@@]12C(=O)Nc1ccc(C#CC3=CCCCC3)cc12,0.87
9,Cc1cccc([C@H]2C[C@H]3C(Br)=C[C@@]2(CO)C(=O)[C@]32CO2)c1,-0.368
10,COCCOC(=O)N1C(=O)[C@@]2(c3cc(C#CCCO)ccc31)[C@H](C(=O)N1CCN(c3ncccn3)CC1)[C@H]1C(=O)O[C@H](c3ccccc3)[C@H](c3ccccc3)N1[C@@H]2c1ccc(OCCO)cc1,0.718
11,COC(=O)[C@H](Cc1ccccc1)N1CC(C)(OC)O[C@@H](Cc2ccccc2)[C@H]1/C=C/C1CC1 (stereo not given in full),0.144
12,CCOC(=O)C1=CCC(c2ccncc2)N(S(=O)(=O)c2ccc(C)cc2)C1 (stereo not given),1.32
13,COC(=O)[C@@]1(Cc2ccc(F)cc2)[C@H]2c3cc(C(=O)N4CCCC4)n(Cc4ccc(C(F)(F)F)nc4)c3C[C@H]2CN1C(=O)c1ccccc1,1.74
14,COCCOC(=O)N1C(=O)[C@@]2(c3cc(C#CCNC(N)=O)ccc31)[C@H](c1ccccc1OCCO)N1[C@H](c3ccccc3)[C@H](c3ccccc3)OC(=O)[C@H]1[C@@H]2C(=O)N1CCCCCCC1,0.725
15,CCCCC(=C=CC[C@@H](O)c1ccccc1OCCO)C[C@@H](O)c1ccccn1,0.418
16,O=C(NCC(F)(F)F)[C@@H]1c2ccccc2C(=O)N(Cc2cc(C(F)(F)F)cc(C(F)(F)F)c2)[C@H]1c1ccc(CO)cc1,0.154
17,CC(CO)N1C(=O)[C@@H]2[C@H]3C(=O)OCC=C[C@H]3OC23C=CCN(c2ccc4ccccc4c2)C(=O)[C@@H]13 (stereo not given in full),-1.19
